# Only some compounds are listed: those with a hit (about 8.9% of all), similar ones and a draw of the others.
# IMPase Li inh: membrane-permeable IMPase blocker, potentiated with lithium. CHO-M1 cells, IP1 TR-FRET (IP-One), carbachol + lithium. Potency, µM (series often up to 59.4 µM), for the others: at the highest dose activity, negative = IMPase inhibition, most hits filed as inhibitors. actives 0.35% (n = 210,000);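 also: IP1 builds up when IMPase is blocked and the TR-FRET signal falls; potency is read from the fitted curve at half-maximal effect; plate controls were basal vehicle for no effect and high inhibitor control for full effect; nearly all actives have a fitted effect of over 50% in size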
#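 CHO cells stably expressing M1 receptor (2000/well, cultured 16–30 h) treated 30 min at 37C with compound plus low lithium. Cytosolic IP1 by TR-FRET (665/620 ratio and 620 channel) after 10 min lysis; AC50 by Hill fit.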
# 12-hLO inh: 12-hLO (ALOX12) enzyme inhibition | P18054 | purified 12-hLO, xylenol orange hydroperoxide absorbance | Potency, µM (doses to about 57.1 µM), for inactives: top-dose activity change, negative = inhibition, actives largely listed as inhibitors | actives 0.12% (n = 150,000) | AID 1452; also: potency is read from the fitted curve at half-maximal effect; nearly all actives have a fitted effect of over 55% in size
#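 Hydroperoxide formation by human 12-lipoxygenase from 40 uM arachidonic acid was followed colorimetrically via ferric-xylenol orange complex, using the 573/405 nm absorbance ratio. Enzyme concentration was 150 nM, with 30 min reaction at room temperature.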
# ALDH1A1 inh: ALDH1A1 (human) enzyme inhibition; Purified ALDH1A1, NADH fluorescence, propionaldehyde substrate; Potency, µM (top dose mostly 75.3 µM), for inactives: at the highest dose activity, negative = inhibition, usual class: inhibitors; actives 7.3% (n = 220,000); active = well fitted inhibition curve with a large enough effect, not every such curve was filed as active; inconclusive = small, poorly fitted or top-dose-only effect, or another doubt; inactive = no such curve, though single readings can be large or run the other way;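 also: potency is read from the fitted curve at half-maximal effect; plate controls were no enzyme wells and a reference inhibitor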
# IMPase inh: cell-permeable inhibitors of inositol monophosphatase (IMPase); inhibition (IP1 accumulation), % at 46.1 µM; 120,000 tested, under 10 active; CHO-M1 cells, IP1 accumulation, HTRF TR-FRET ratio; active = well fitted curve in the direction sought with a large enough effect in the signal ratio, not every such curve was filed as active; inconclusive = small, poorly fitted or top-dose-only effect, or a change in a side signal; inactive = no such curve, though single readings can be large or run the other way; the % refers to the signal ratio;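 also: cells stimulated with carbachol in lithium chloride buffer; plate controls were DMSO basal wells for no effect and reference inhibitor wells for full effect; higher means more IMPase inhibition seen as more IP1 and lower FRET ratio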
#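 Cellular IMPase inhibition is scored as a rise in cytosolic IP1, detected by competitive TR-FRET between d2-labelled IP1 and a europium anti-IP1 antibody. M1-expressing CHO cells were stimulated with carbachol for 30 min at 37C, with lithium (50 mM LiCl) present in the buffer.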
# NPSR antag: blocks cAMP signaling of the human neuropeptide S receptor; Q6W5P4; Potency, µM (series often up to 38.3 µM), for inactives: top-dose activity change, negative = inhibition, hits mostly inhibitors; actives 1% (n = 220,000); CHO-NPSR cells, cAMP TR-FRET, antagonist mode; also: potency is read from the fitted curve at half-maximal effect; nearly all actives have a fitted effect of over 50% in size
# Target sequence (Q6W5P4 whole entry, looked up): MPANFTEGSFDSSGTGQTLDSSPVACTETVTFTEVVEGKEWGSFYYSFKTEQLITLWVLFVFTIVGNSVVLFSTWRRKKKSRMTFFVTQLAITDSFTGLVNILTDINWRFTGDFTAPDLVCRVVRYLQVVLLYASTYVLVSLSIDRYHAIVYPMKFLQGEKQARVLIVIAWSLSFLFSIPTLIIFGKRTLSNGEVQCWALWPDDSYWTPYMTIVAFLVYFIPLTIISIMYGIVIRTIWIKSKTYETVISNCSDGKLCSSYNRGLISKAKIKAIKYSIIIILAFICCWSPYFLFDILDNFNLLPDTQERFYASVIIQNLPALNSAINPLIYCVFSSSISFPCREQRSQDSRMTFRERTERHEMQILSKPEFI
# HPGD block: HPGD (human) dehydrogenase inhibition | P15428 | purified HPGD, NADH fluorescence kinetic, PGE2 substrate | Potency, µM, for inactives: at the top dose activity change, negative = inhibition, hits mostly inhibitors | actives 4.3% (n = 150,000) | AID 894; active = well fitted inhibition curve with a large enough effect, not every such curve was filed as active; inconclusive = small, poorly fitted or top-dose-only effect, or another doubt; inactive = no such curve, though single readings can be large or run the other way; also: potency is read from the fitted curve at half-maximal effect
# Target sequence (P15428 whole entry, looked up): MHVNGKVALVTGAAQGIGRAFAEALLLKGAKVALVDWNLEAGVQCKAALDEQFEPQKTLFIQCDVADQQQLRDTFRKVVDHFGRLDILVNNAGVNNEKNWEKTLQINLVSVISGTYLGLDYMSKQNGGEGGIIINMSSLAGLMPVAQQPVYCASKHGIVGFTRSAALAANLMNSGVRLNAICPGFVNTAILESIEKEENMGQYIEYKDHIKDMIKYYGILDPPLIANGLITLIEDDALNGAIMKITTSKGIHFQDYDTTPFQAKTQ
#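 20 nM HPGD preincubated 15 min at room temperature with compound in 50 mM Tris-HCl pH 8, 0.01% Tween 20. Started with 1 mM NAD+ and 30 uM prostaglandin E2; NADH fluorescence (360/450 nm) read 5 times over 30-s intervals, last minus first.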
# Numbers without * were called inactive; ? = inconclusive; / = no result given; [ ] = dose if it differs, or a comment. Unless noted, calls follow the shape of the dose curve; as a rule, active = well fitted curve in the direction sought with a large enough effect; inconclusive = small, poorly fitted or top-dose-only effect, or another doubt; inactive = no such curve, though single readings can be large; an effect the other way counts as inactive or inconclusive. Unless noted, % is scaled to controls: 0 for no effect and ±100 for the full control effect.
SMILES,IMPase Li inh,12-hLO inh,ALDH1A1 inh,IMPase inh,NPSR antag,HPGD block
CCCCCCCCCCCCCCCC[n+]1ccc(/C=N/O)cc1,19%,22%,-6%,/,5µM*,-2%
N=C(N)S/C=C\C(=O)O,9%,-1%,7.9µM*,-2,/,35µM*
COc1ccc(-n2nnnc2-c2cccnc2)cc1,13%[38.3 µM],9%,8%,6,-6%[46.1 µM],-3%
O=C(Nc1ccc2c(c1)OCO2)c1cccs1,-6%[38.3 µM],-18%,?,22,3%[46.1 µM],25µM*
Cc1cc(C)n(S(=O)(=O)c2ccccc2)n1,/,/,/,/,12%,/
CCCCC(=O)Nc1cccc(NC(=O)c2cccc([N+](=O)[O-])c2)c1,2%,/,-1%,/,-4%,/
Nc1ccccc1SC1CC(=O)N(c2ccc(Cl)c(Cl)c2)C1=O (centres undefined),/,/,2%,/,38%,/
Cc1ccc(C(=O)NCc2ccccc2)cc1Br,6%,-3%,?,/,-4%,25µM*
Cc1ccc(-c2cc(C(=O)NCc3cccs3)no2)cc1,7%[38.3 µM],4%,15%,17,-14%[46.1 µM],-8%
Cn1nc(-c2ccc(C(=O)O)cc2)c2ccccc2c1=O,26%[38.3 µM],4%,6%,-5,1%[46.1 µM],7.9µM*
CCCC1NC(=S)N(C2CCCCC2)C1=O (centres undefined),5%,-4%,-5%,/,4%,-9%
COc1ccccc1NC(=O)c1nnn(CC(=O)Nc2cccc(SC)c2)c1N,6.3µM*,-5%,?,-9,?,?
O=C(NCc1ccccc1Cl)c1ccc2c(c1)SC1=NS(=O)(=O)CCN12,-1%,/,4.5µM*,/,7%,/
O=S(=O)(NC1c2cccc3cccc(c23)C1Sc1ncccn1)c1ccc(Cl)cc1 (centres undefined),5%,-2%,?,/,-38%,-11%
COc1cccc(NC(=O)CSc2nc3c(c(-c4ccco4)c2C#N)CCCC3)c1,11µM*,5%,?,3,-4%[46.1 µM],-21%
CCC(CC)C1C(C#N)=C(N)SC(N)=C1C#N,2%,-14%,?,-1,13%,-22%
Cc1ccc(SCC2=NN(c3nc(C)cc(C)n3)C(=O)C2)cc1,1%,/,-2%,/,10%,/
CC1=NN(C(=O)c2csc(C)c2C)C(O)(C(F)(F)F)C1 (centres undefined),2%,7%,4%,-5,23%,-19%
CCC(C)(C)C1CCC(=NNC(=O)c2ccoc2C)CC1 (centres undefined),40%[38.3 µM],0%,25µM*,2,-7%[46.1 µM],-23%
COc1ccc(Cn2nnnc2C(C(C)C)N2CCN(c3ccccc3OC)CC2)cc1 (centres undefined),27%[38.3 µM],-14%,18µM*,4,-21%[46.1 µM],-8%
CCCCC(=O)Nc1cccc(-c2cn3ccccc3n2)c1,/,-8%,28µM*,0,-2%[46.1 µM],/
Cc1cc(C(=O)CSc2nnc(C3COc4ccccc4O3)n2C)c(C)n1-c1ccc(F)cc1 (centres undefined),37%[38.3 µM],-17%,?,23,-12%[46.1 µM],28µM*
COc1ccc(CCNC(=O)c2ccc(Cl)cc2)cc1OC,0%,/,2%,/,-5%,/
N#Cc1ccsc1NC(=O)CCc1ccccc1,1%,/,-5%,/,-5%,/
CCC(=O)Nc1cccc(NC(=O)c2cccc([N+](=O)[O-])c2C)c1,-1%,1%,-7%,/,23%,-11%
SMILES,IMPase Li inh,12-hLO inh,ALDH1A1 inh,IMPase inh,NPSR antag,HPGD block
Cc1nnsc1C(=O)N1CCN(c2cc(C(F)(F)F)ccn2)CC1,/,/,4%,/,-21%,/
Cc1nc2oc(C(=O)c3ccccc3)c(N)c2c2c1COC(C)(C)C2,-6%,5%,14µM*,-2,-9%[46.1 µM],-12%
CC(=O)N1CCCN(Cc2cn(-c3cccc(C)c3)nc2-c2cccc(F)c2)CC1,/,/,/,/,-29%,/
Cc1sc2nc(CN3CCOCC3)nc(NS(=O)(=O)c3ccc4c(c3)OCCO4)c2c1C,-5%[38.3 µM],-6%,1.3µM*,0,-23%[46.1 µM],-1%
O=C(Nc1nc2c(F)cc(F)cc2s1)C1CC(=O)N(Cc2ccco2)C1 (centres undefined),/,/,14µM*,/,12%,/
C=CCNC(=O)c1ccccc1Cl,-10%[38.3 µM],1%,-3%,-4,-10%[46.1 µM],16µM*
Nc1sc(-c2ccccc2)cc1C(=O)O,-24%[38.3 µM],-18%,?,-8,-20%[46.1 µM],?
COc1ccc(CCNc2ccc(C)cc2)cc1,28%[38.3 µM],5%,-7%,-2,0%[46.1 µM],-9%
Cc1ccc(-n2nnnc2SCC(=O)N2CCc3ccccc3C2)c(C)c1,28%[38.3 µM],-11%,?,-2,-18%[46.1 µM],-10%
COc1cc(C(=O)NC(=S)Nc2ccc([N+](=O)[O-])cc2C)cc(OC)c1OC,2%,2%,13µM*,/,-6%,-7%
O=C(NC1CCCCCC1)C(=S)N1CCCC1,0%,/,-6%,/,-4%,/
CC1CCc2sc(C(=O)NN)cc2C1 (centres undefined),-5%,/,7.1µM*,/,10%,/
Cc1ccccc1CNC(=O)C(=O)Nc1nccs1,-2%,/,-9%,/,9%,/
CCOc1ncccc1C(=O)Nc1nnc(C(CC)CC)s1,6%,/,4.5µM*,/,-24%,/
N#Cc1nc(-c2cccc3ccccc23)oc1NCCN1CCCCC1,11µM*,-5%,?,-30,29%[46.1 µM],?
C=CCc1cccc(Cl)c1OCCON1C(=O)CCC1=O,11%[38.3 µM],3%,4%,-1,-3%[46.1 µM],-5%
CCN(CC)c1ccc(C2NC(=O)NC(C)=C2C(=O)Nc2ccccc2)cc1 (centres undefined),2%[38.3 µM],-2%,?,10,-13%[46.1 µM],-6%
Cc1oc(-c2ccccc2F)nc1CS(=O)CC(=O)NCc1ccc2c(c1)OCO2 (centres undefined),9%[38.3 µM],-4%,32µM*,7,-8%[46.1 µM],?
